Source: PubChem BioAssay
An excerpt weighted towards active compounds, which were near 2.8% of everything screened.
POLB inh: inhibitors of human DNA polymerase beta; P06746; Pol beta primer extension/strand displacement, fluorescence kinetic; Potency, µM (highest dose often 114 µM), for the others: top-dose activity change, negative = inhibition, usual class: inhibitors; hit rate 1.3% among 340,000; AID 485314; further: potency means the concentration at half of the fitted maximal effect; on the % scale 0 is the no-effect control and ±100 the full control effect
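10 nM enzyme + cpd, 15 min RT; start with substrate 50 nM final; read 0 min and after 10 min RT. Corrected, normalized data; 4-parameter Hill curve fit.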
POLH inh: inhibitors of human DNA polymerase eta; hit rate 1.2% among 390,000; recombinant Pol eta, fluorescent DNA replication assay; AID 588591; Potency, µM (series often up to 114 µM), without a hit: at the highest dose activity change, negative = inhibition, hits mostly inhibitors; further: potency means the concentration at half of the fitted maximal effect; on the % scale 0 is the no-effect control and ±100 the full control effect
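Pol eta (10 nM) was preincubated with compounds for 15 min at room temperature, after which fluorescent replication substrate (50 nM final) was added to start the reaction. Fluorescence was read kinetically at 0 and 10 min.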
WRN helicase inh: inhibitors of human WRN helicase. Q14191. WRN helicase unwinding, fluorescent forked duplex, kinetic. Potency, µM (top dose mostly 114 µM), for inactives: at the highest dose activity change, negative = inhibition, actives largely listed as inhibitors. hit rate 0.46% among 360,000; further: potency means the concentration at half of the fitted maximal effect; on the % scale 0 is the no-effect control and ±100 the full control effect; nearly all actives have a fitted effect of over 55% in size
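Kinetic fluorescence helicase assay: unwinding of a quenched forked DNA duplex (100 nM final) with 2 mM ATP final raises red fluorescence (525/598 nm). Compounds sat 15 min at room temperature with 20 nM WRN beforehand.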
Pol kappa inh: DNA polymerase kappa (human) inhibition | Q9UBT6 | purified Pol kappa, fluorescent DNA synthesis assay, 10 min | Potency, µM (top dose mostly 107 µM), inactives show at the top dose activity, negative = inhibition, actives largely listed as inhibitors | hit rate 0.53% among 400,000 | AID 588579; further: potency means the concentration at half of the fitted maximal effect; on the % scale 0 is the no-effect control and ±100 the full control effect
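10 nM Pol kappa preincubated 15 min at room temperature with compounds, then reaction started with substrate at 50 nM final. Fluorescence read kinetically at 0 and 10 min; buffer-only wells served as negative control.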
POLI inh: DNA polymerase iota (human) inhibition | Q9UNA4 | Pol iota fluorescent replication assay, 10 min | Potency, µM (series often up to 115 µM), for inactives: at the top dose activity, negative = inhibition, usual class: inhibitors | hit rate 1% among 390,000 | AID 588590; further: potency means the concentration at half of the fitted maximal effect
Target sequence (Q9UNA4 whole entry, looked up): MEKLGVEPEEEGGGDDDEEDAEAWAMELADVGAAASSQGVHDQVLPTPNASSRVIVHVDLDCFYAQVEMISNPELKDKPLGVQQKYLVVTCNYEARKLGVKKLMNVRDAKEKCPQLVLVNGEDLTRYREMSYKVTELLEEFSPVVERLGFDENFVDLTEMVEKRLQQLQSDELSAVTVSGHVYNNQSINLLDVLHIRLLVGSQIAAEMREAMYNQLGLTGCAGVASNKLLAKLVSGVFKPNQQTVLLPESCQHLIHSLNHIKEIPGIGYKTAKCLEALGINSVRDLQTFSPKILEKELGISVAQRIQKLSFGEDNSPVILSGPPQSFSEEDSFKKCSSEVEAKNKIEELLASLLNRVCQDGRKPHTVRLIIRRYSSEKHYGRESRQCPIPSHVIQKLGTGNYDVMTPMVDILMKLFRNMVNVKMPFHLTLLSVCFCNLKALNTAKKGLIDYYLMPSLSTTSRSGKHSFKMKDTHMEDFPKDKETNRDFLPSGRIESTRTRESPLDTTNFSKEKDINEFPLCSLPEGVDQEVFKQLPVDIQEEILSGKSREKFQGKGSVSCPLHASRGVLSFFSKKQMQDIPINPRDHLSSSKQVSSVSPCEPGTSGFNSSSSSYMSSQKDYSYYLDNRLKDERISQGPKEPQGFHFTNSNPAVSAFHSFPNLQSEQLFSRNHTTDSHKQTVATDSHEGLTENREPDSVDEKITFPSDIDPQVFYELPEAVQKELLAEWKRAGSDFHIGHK
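Pol iota at 10 nM preincubated 15 min with compounds at room temperature; reaction started with fluorescent substrate, 50 nM final. Fluorescence read kinetically at 0 and 10 min; buffer-only wells as negative control.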
PI5P4Ka inh: inhibitors of human PI5P4K alpha; AID 652105; P48426; PI5P4Kalpha enzyme, ADP-Glo luminescence, 60 min; active compounds read low; max response, %; hit rate 1.2% among 330,000; active means max response of -50% or lower; inconclusive means between -30% and -50%; inactive means -30% or higher; further: value at the top dose of about 77 µM; on the % scale 0 is the no-effect control and ±100 the full control effect
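Quantitative HTS of the MLSMR library against PI5P4Kalpha with substrate. ATP added last at 5 microM final; room temperature, 60 minutes. Remaining ATP depleted, ADP converted and read as luminescence.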
* = called active by the depositor; ? = inconclusive; · = not tested or not shown; [ ] = another dose, or the depositor's remark. Unless noted, the call rests on the fitted dose curve; in most records, active means well fitted curve in the direction sought with a large enough effect; inconclusive means small, poorly fitted or top-dose-only effect, or another doubt; inactive means no such curve, though single readings can be large; an effect the other way counts as inactive or inconclusive.

SMILES	POLB inh	POLH inh	WRN helicase inh	Pol kappa inh	POLI inh	PI5P4Ka inh
COc1ccccc1-c1cc(=O)c2cc(O)ccc2o1	·	·	·	-8.6%[19.4 µM]	·	·
CCOc1cc(/C=C\c2nc(O)c([N+](=O)[O-])c(=O)[nH]2)ccc1OC(C)C	45.6%	-21.4%	4.7%	-1.0%	31.4%	-2.7
O=C(O)/C=C/C(=O)Nc1ccc2c(c1)C(=O)c1ccccc1C2=O	?	?	-16.2%[11.6 µM]	-22.7%	?	-64.8*
CN(C)S(=O)(=O)c1cccc(NC(=S)Nc2cccc3cnccc23)c1	0.6%	-17.0%	-34.6%	-20.3%	2.82µM*	?
COc1cc2c(cc1CNC[C@H]1O[C@@H](n3cnc4c(N)ncnc43)[C@H](O)[C@@H]1O)OCO2	·	-2.1%	-3.7%	2.9%	19.8%	-1.4
O=C(NCC(c1ccc2c(c1)OCO2)N1CCOCC1)C(=O)Nc1ccccc1 (stereo unspecified)	18.1%	-0.1%	·	-7.6%[60.1 µM]	17.8µM*	·
O=c1c2cc([N+](=O)[O-])ccc2sn1-c1ccccc1	·	-6.7%	4.4%	·	·	-99.6*
O=C(Oc1coc(CSc2nnc(NC(=O)c3cccs3)s2)cc1=O)c1ccccc1	12.6µM*	?	-34.3%	?	?	-28.6
O=C1NC(=S)SC1=C1CCCCCC1	-27.5%	?	-6.7%	-10.5%	?	-57.2*
Cc1cccc(C(=O)Nc2ccc(C(=O)OCc3cc(=O)n4c(C)csc4n3)cc2)c1	12.6µM*	-20.9%	·	-5.0%[60.1 µM]	-27.7%	·
O=C(Cc1ccc(F)cc1)N/N=C/c1ccc(-c2ccc(Cl)c(C(=O)O)c2)o1	0.4%	-12.1%	-5.8%	11.5%	23.2%	-10.9
CC1C(=O)N(Cc2cn(CCC3OCCCO3)nn2)CCS(=O)(=O)N1Cc1ccc(-c2ccc(Cl)cc2)cc1 (stereo unspecified)	·	-9.7%	-10.0%	·	·	5.4
CCC(=O)OCCNc1cc(SCCC(=O)OC)c2nonc2c1[N+](=O)[O-]	1.0%	-11.3%	-9.5%	1.9%	?	-6.6
Cc1ccc(-c2nc3ccccc3s2)cc1NC(=S)NC(=O)c1cccc2ccccc12	1.3%	-5.0%	-22.4%	1.7%	-8.5%	19.6
Cc1cc2c(cc1C)N[C@]1(C[C@H]3CCC(=O)N4CC[C@@H](C1)[C@@H]34)C(=Nc1ccccc1C)N2	·	·	·	10.4%	33.9%	·
O=S(=O)(c1ccccc1Br)N1CCN(c2ncccn2)CC1	20.0%	-9.4%	-2.0%	11.0%	84.1%	-8.1
O=C(COC(=O)C12CC3CC(CC(C3)C1)C2)NCC1CCCO1 (stereo unspecified)	·	·	·	10.8%	-3.3%	·
O=C(O)/C=C\c1cccc(-n2nnnc2SCc2ccccc2F)c1	105.9%	0.3%	-9.9%[57.1 µM]	7.4%	12.0%	-83.4*
CC(C)Nc1nnc(SCc2cc(=O)n3ccsc3n2)s1	31.6µM*	-16.7%	-7.3%	-18.4%	?	-25.4
CC1CCCCN1C(=O)CN1C(=O)c2ccccc2S1(=O)=O (stereo unspecified)	·	-13.9%	1.6%	4.0%	5.0%	-3.3
O=C(O)CCc1ccc(-c2ccc(Br)cc2)n1CC(=O)O	35.5µM*	?	-12.1%[57.1 µM]	-23.3%	?	·
Cc1cc(N2C(=O)C(O)=C(C(=O)c3ccco3)C2c2cccc(O)c2)no1 (stereo unspecified)	-0.7%	-11.9%	2.0%	-16.6%	2.5%	0.3
O=C(O)c1ccc(N2C(=O)CSC2=S)cc1	·	0.0%	3.4%[11.6 µM]	79.4µM*	?	-6.5
CC1=NN(c2ccc([N+](=O)[O-])cc2)C(=O)C1	·	10.2%	?	-11.5%	77.9%	-14.5
CCOC(=O)c1cc(-c2ccc(N3CCOCC3)cc2)nn1-c1ccccc1	-29.8%	-11.7%	-6.6%	-6.4%	0.2%	-10.2
SMILES	POLB inh	POLH inh	WRN helicase inh	Pol kappa inh	POLI inh	PI5P4Ka inh
COc1ccc(CNC(=O)C2CCCN(c3nccc(C)n3)C2)cc1 (stereo unspecified)	-8.4%	-15.5%	3.7%	-4.3%	15.6%	0.2
C[C@@H]1NC(=O)c2cc([N+](=O)[O-])cc(I)c2OCC[C@@H](C(=O)NC(CC(=O)O)C(N)=O)NC(=O)[C@H](CCC(=O)O)NC1=O (stereo partly specified)	-6.7%	17.8µM*	-0.3%	?	?	-8.5
C=CCN1C(=O)/C(=C/c2ccc(-c3ccc(F)cc3)o2)SC1=S	10µM*	-11.3%	-2.7%	-0.1%	12.6%	-23.1
COc1ccc(NC(=O)Cn2c(=O)n(-c3ccc(CC(=O)NCC4CCCO4)cc3)c(=O)c3ccccc32)c(OC)c1 (stereo unspecified)	5.7%	-20.9%	·	7.1%	15.8%	·
CN1CCc2c(sc(NC(=O)c3cc4cc([N+](=O)[O-])ccc4s3)c2C(N)=O)C1	22.4µM*	·	·	·	·	·
CC(=O)N1CCN(C(=O)CCc2nc3sc4c(c3c(=O)[nH]2)CCCC4)CC1	29.1%	-15.7%	3.1%	-14.4%	-7.7%	-2.4
O=C(CCC1CC(=O)Nc2ccccc21)NCc1ccccc1 (stereo unspecified)	-10.8%	89.1µM*	-11.4%	-20.6%	?	·
CCN(CC)CCn1nc2c3c(cccc3c1=O)-c1ccccc1-2	10µM*	-9.5%	-0.7%[11.6 µM]	-64.4%	?	5.9
CCc1cccc(NC(=O)Cn2nc(C)c3sc4ccccc4c3c2=O)c1	22.4µM*	20.5%	·	-10.7%	89.1µM*	·
COC(=O)c1ccc(-n2c(C)cc(C(=O)CCl)c2C)cc1	-10.8%	?	-10.4%[57.1 µM]	-5.1%	12.6µM*	1.2
CC(=O)c1ccc(NC(=O)CSc2ccc3nnc(-c4ccccn4)n3n2)cc1	50.1µM*	?	6.1%	-12.6%	-16.4%	-16.6
Cc1ccc(-c2nn(CCC(=O)O)cc2/C=C\C(=O)c2ccc(Br)cc2)cc1	-22.6%	79.4µM*	?	3.9%	39.8µM*	-22.6
O=C(COc1ncnc2scc(-c3ccc(F)cc3)c12)NCc1ccco1	-0.8%	?	-6.1%	-4.8%	2.3%	-22.8
COCCCNC(=O)c1ccc(Cn2c(=O)c3ccccc3n(CC(=O)Nc3c(C)cccc3C)c2=O)cc1	50.1µM*	-10.6%	·	-31.8%	89.1µM*	·
COc1ccc2cc(C#N)c(SCC(=O)N3CCCC3)nc2c1	16.2%	-0.2%	8.9%	-0.3%	16.8%	2.4
Cc1ccc(NC(=O)CSc2nc3nc(C)cc(C)c3c(=O)[nH]2)cc1	44.7µM*	?	-15.3%	-1.2%	1.2%	4.7
COc1ccc2nc(N3C(=O)C(O)=C(C(=O)c4ccco4)C3c3ccccc3OC)sc2c1 (stereo unspecified)	6.7%	-5.0%	2.3%	-18.4%	10.0%	-5.3
CCn1c(C)nc2cc(C(=O)N/N=C/c3cccc(O)c3O)ccc21	?	-22.6%	-15.3%[57.1 µM]	?	25.1µM*	-1.0
O=C(Nc1ccc(-c2nnc(-c3ccccc3)o2)cc1)C(F)(F)F	29.3%	10.0%	-1.9%	-15.9%	5.4%	-2.8
